22 compounds from PubChem BioAssay (NCATS) can be followed below.

Assay [1] in a line: P-glycoprotein substrates identified in KB-3-1 adenocarcinoma cell line, qHTS therapeutic library screen (AID 1346986). Note: nearly all actives have a fitted effect of over 60% in size. The note with it: KB-3-1 parental cells viability, CellTiter-Glo, 72 h; series mostly up to 44.5 µM. An outline of the steps: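 KB-3-1 parental and colchicine-selected P-gp-overexpressing KB-8-5-11 cells (colchicine omitted during assay), 500 cells/well, dosed in dose-response for 72 h at 37 °C; CellTiter-Glo luminescence. Cytotoxic: curve class -1.1 to -2.4, max response >50%, AC50 < 10 uM.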
On the technique in general: In qHTS, concentration-response curves come from the screen itself.

A short description of assay [2]: P-glycoprotein substrates identified in KB-8-5-11 adenocarcinoma cell line, qHTS therapeutic library screen (AID 1346987). Note: nearly all actives have a fitted effect of over 65% in size. The note with it: KB-8-5-11 (P-gp overexpressing) viability, CellTiter-Glo, 72 h; series mostly up to 44.5 µM. An outline of the steps: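 Steps: plate 500 KB-8-5-11 cells/well in DMEM + 10% FCS (colchicine removed); pin compounds in dose-response; incubate 72 h, 37 degree C, 5% CO2; add CellTiter-Glo, 5 min; read luminescence.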

The subject of assay [3] is Zika virus NS2B-NS3 protease (unlinked complex). The assay can be described thus: Primary screen GU Rhodamine qHTS for Zika virus inhibitors: Unlinked NS2B-NS3 protease assay (AID 1347159). Note: nearly all actives have a fitted effect of over 60% in size. Note: potency is the fitted concentration of half-maximal effect. The note with it: Recombinant ZIKV NS2B-NS3 protease, Rhodamine110 substrate fluorescence; series mostly up to 107 µM. An outline of the steps: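 Percent inhibition derives from the 15-min fluorescence change (ex 480, em 540 nm), normalized to no-enzyme and no-inhibitor wells. Reactions contained 25 nM NS2B-NS3 complex and 1.5 microM substrate in 10 mM Tris-HCl pH 8.0.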

Assay [4] has as its system Zika virus NS2B-NS3 protease (linked construct). Kind of assay: Primary screen NINDS Rhodamine qHTS for Zika virus inhibitors (AID 1347160). Note: nearly all actives have a fitted effect of over 55% in size. Note: potency is the fitted concentration of half-maximal effect. The note with it: purified NS2B-NS3 protease, Rhodamine110 substrate fluorescence; series mostly up to 33.1 µM. An outline of the steps: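 In 10 mM Tris-HCl pH 8.0 containing 0.01% Tween 20, linked NS2B-NS3 protease (25 nM final) is exposed to test compounds for 15 min. Cleavage of 1.5 microM Rhodamine110 substrate is tracked by fluorescence over 15 min.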

Structures are written as SMILES. Results filed as inconclusive are left out. The source made the active and inactive calls. Calls come from the whole dose curve; as a rule, active = well fitted curve in the direction sought with a large enough effect; inconclusive = small, poorly fitted or top-dose-only effect, or another doubt; inactive = no such curve, though single readings can be large; an effect the other way counts as inactive or inconclusive.

As to `O=C(c1ccc(Cl)c([N+](=O)[O-])c1)N1CCN(c2ccccc2F)CC1`, the Potency entry in assay [1], in assay [2], in assay [3] and in assay [4] was “inactive” each time.
Turning to `CCNC(=O)OC1CCN(c2nncc3cc(OC)c(OC)cc23)CC1`, the Potency entry in assay [1], in assay [2], in assay [3] and in assay [4] was “inactive” in each case.
As to `CC(=O)OCC1OC(O[C@H]2CC[C@@]3(C)C(CC[C@]4(C)C3CC=C3[C@@H]5CC(C)(C)CC[C@]5(C(=O)O)CC[C@]34C)[C@]2(C)CO)C(O)C(O)C1OC1OC(C)C(O)C(OC2OCC(O)C(O)C2O)C1O` (some centres not stated), the outcome in assay [1] and in assay [2] was “inactive [at 9.29 µM]” each time. Moreover, the Potency entry in assay [3] and in assay [4] was “inactive” in each case.
As to `C[C@]12CC/C(=N\OCC(=O)O)C=C1CC[C@@H]1[C@@H]2[C@@H](O)C[C@@]2(C)[C@H]1CC[C@]2(O)C(=O)CO`, the Potency result in assay [1], in assay [2], in assay [3] and in assay [4] was “inactive” each time.
Take `O=C(COCC(=O)N1CCN(C(c2ccccc2)c2ccccc2)CC1)Nc1ccc(Cl)cc1C(=O)O`: the Potency result in assay [1] and in assay [2] was “inactive” each time. In addition, the Potency is 11.2 µM (active) in assay [3] and 12.6 µM (active) in assay [4].
Regarding `C=CC(C)(C)C12Nc3c(ccc4c3OC(C)(C)C=C4)C1(O)CC1C(=O)N3CCCC3C(=O)N12` (configuration not stated), the Potency entry in assay [1], in assay [2], in assay [3] and in assay [4] was “inactive” in each case.
For `C/C(=C\C(=O)C[C@@]12C(=O)O[C@]3(C)CC[C@H]1C[C@H]23)C(N)=O`, the Potency entry in assay [1], in assay [2], in assay [3] and in assay [4] was “inactive” throughout.
Take `C/C=C/C=C/[C@@H]1O[C@](O)([C@H](CC)C(=O)NC/C=C/C=C(\C)[C@@H](OC)[C@@H](C)[C@@H]2O[C@H](/C=C/C=C/C=C(\C)C(=O)c3c(O)ccn(C)c3=O)[C@H](O)[C@@H]2O)[C@H](O)[C@H](O)C1(C)C`: the outcome in assay [1] and in assay [2] was “inactive [at 9.29 µM]” in each case. For the same compound, the Potency entry in assay [3] and in assay [4] was “inactive” in each case.
Regarding `COCCCc1sc(-c2ccccc2)nc1C(=O)Nc1ccccc1-c1nc2cc(CN3CCCC3)cnc2s1`, the Potency entry in assay [1], in assay [2], in assay [3] and in assay [4] was “inactive” throughout.
For the compound `C#CCCCn1cc(-c2cccc3c2N[C@@H](C)CC(=O)N3)cn1`, the Potency result in assay [1], in assay [2], in assay [3] and in assay [4] was “inactive” in each case.
For `COc1cc(C(=O)OC[C@H]2O[C@@H](OC(C)(C)C(=O)O)[C@H](O)[C@@H](O)[C@@H]2O)cc(OC)c1O`, the Potency result in assay [1], in assay [2], in assay [3] and in assay [4] was “inactive” in each case.
With `CC(CCc1ccc(O)cc1)O[C@@H]1O[C@H](CO[C@@H]2OC(CO)[C@H](O)[C@H]2O)[C@@H](O)[C@H](O)[C@H]1O` (some centres not stated), the Potency result in assay [1], in assay [2], in assay [3] and in assay [4] was “inactive” each time.
As for `Cc1cn(-c2cc(NC(=O)c3ccc(C)c(Nc4nccc(-c5cnccn5)n4)c3)cc(C(F)(F)F)c2)cn1`, the Potency entry in assay [1], in assay [2], in assay [3] and in assay [4] was “inactive” in each case.
On to `CC(NC(=O)[C@H](Cc1ccccc1)NC(=O)OCc1ccccc1)C(=O)CF` (some centres not stated), for which the Potency result in assay [1], in assay [2], in assay [3] and in assay [4] was “inactive” in each case.
Consider `O=C(O[C@H]1[C@H](Oc2ccc(O)cc2CO)O[C@H](CO)[C@@H](O)[C@@H]1O)c1ccccc1`, for which the Potency result in assay [1], in assay [2], in assay [3] and in assay [4] was “inactive” each time.
For the compound `C/C=C1/[C@H](O[C@@H]2O[C@H](CO)[C@@H](O)[C@H](O)[C@H]2O)OC=C2C(=O)O[C@@H]3C[C@@H](C(C)CO)[C@H](COC(=O)C[C@H]21)[C@H]3C` (some centres not stated), the Potency entry in assay [1], in assay [2], in assay [3] and in assay [4] was “inactive” throughout.
Turning to `CC(CC(C)O[C@@H]1O[C@H](CO)[C@@H](O)[C@H](O)[C@H]1O)OC(=O)/C=C/c1ccc(O)cc1` (some centres not stated), the Potency entry in assay [1] and in assay [2] was “inactive” throughout. For the same compound, the Potency in assay [4] was 12.6 µM (active).
In the case of `COc1cc(/C=C/C(=O)OC[C@H]2O[C@@H](OC3CC(C)=C(C(=O)O)C(C)(C)C3)[C@H](O)[C@@H](O)[C@@H]2O)cc(OC)c1O` (some centres not stated), the Potency entry in assay [1], in assay [2] and in assay [4] was “inactive” each time.
As to `CCOC(=O)C1=C(N)Oc2ccc(Cl)cc2C1C(C#N)C(=O)OCC` (configuration not stated), the Potency entry in assay [1], in assay [2] and in assay [4] was “inactive” each time.
As for `CC1(C)CC[C@]2(C(=O)O[C@@H]3O[C@H](CO)[C@@H](O)[C@H](O)[C@H]3O)CC[C@]3(C)C(=CCC4[C@@]5(C)CC[C@H](O[C@@H]6O[C@H](C(=O)O)[C@@H](O)[C@H](O)[C@H]6OC6OC(CO)C(O)C(O)C6O)C(C)(C)C5CC[C@]43C)[C@@H]2C1` (some centres not stated), the outcome in assay [1] and in assay [2] was “inactive [at 9.29 µM]” throughout. Further, in assay [4], the Potency entry was “inactive”.
Take `COc1c2c(c(C)c3c1C(=O)OC3)OC1(C)CC(O)C34OC(OC)(CCC3(C)C1C2)OC4(C)CO` (configuration not stated): the Potency result in assay [1], in assay [2] and in assay [4] was “inactive” each time.
As for `CC(=O)/C=C/C1C(C)CC(O[C@@H]2O[C@H](CO)[C@@H](O)[C@H](O)[C@H]2O)CC1(C)C` (some centres not stated), the Potency result in assay [1], in assay [2] and in assay [4] was “inactive” each time.
